Here are results for eight molecules from the supplement of paper PMC8975748.

Where a name gives a salt, the structure may show the parent alone. ± gives the standard deviation of the averaged measurements.

The subject of the assay is Saccharomyces cerevisiae BY4741 SeMeCo community. Briefly: mean cell size (pixel area) (pixels); higher = larger cells. As to conditions: 10 µM; 24 h; SM minimal medium. The essentials: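 In this assay, mean cell pixel area per well was obtained from automated confocal images of paraformaldehyde-fixed yeast analysed in Harmony. The cells were a Saccharomyces cerevisiae BY4741 community with four plasmids, each complementing one auxotrophy and carrying a fluorescent marker, grown for 24 h in SM medium with drug at a final 10 µM in 384-well plates. Values are averaged across 3 replicates. Same SeMeCo high-content imaging drug screen: Selleck FDA-approved drugs at 10 µM, 24 h in SM medium, 384-well plates, 3 replicates.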
`C[C@]12CCC3=C4CCC(=O)C=C4CC[C@H]3[C@@H]1CC[C@@]2(O)CC#N` [Dienogest] displayed a mean cell size of 12.4 ± 0.18.
The value for `C[N+]1(C)CCC(OC(=O)C(O)(c2ccccc2)C2CCCC2)C1` (stereo not drawn) [Glycopyrrolate] was 12.32 ± 0.11; that for `CC(=O)O[C@H]1C[C@@]2(C)[C@@H](C[C@@H](O)[C@H]3[C@@]4(C)CC[C@@H](O)[C@@H](C)[C@@H]4CC[C@@]32C)/C1=C(\CCC=C(C)C)C(=O)O` [Fusidine] was 12.41 ± 0.032.
For the molecule `NCC[C@H](O)C(=O)N[C@@H]1C[C@H](N)[C@@H](O[C@H]2O[C@H](CN)[C@@H](O)[C@H](O)[C@H]2O)[C@H](O)[C@H]1O[C@H]1O[C@H](CO)[C@@H](O)[C@H](N)[C@H]1O` [Amikacin disulfate], the mean cell size worked out at 11.9 ± 0.14.
With `CN(C)[C@@H]1C(O)=C(C(N)=O)C(=O)[C@@]2(O)C(O)=C3C(=O)c4c(O)cccc4[C@@](C)(O)[C@H]3[C@H](O)[C@@H]12` [Oxytetracycline (Terramycin)], the mean cell size came out at 12.87 ± 0.067.
Take `CO[C@@H]1[C@@H](O[C@@H]2O[C@H](C)[C@@H](O[C@H]3C[C@@](C)(O)[C@@H](OC(=O)CC(C)C)[C@H](C)O3)[C@H](N(C)C)[C@H]2O)[C@@H](CC=O)C[C@@H](C)[C@@H](O)/C=C/C=C/C[C@@H](C)OC(=O)C[C@H]1O` [Kitasamycin]: the mean cell size is 12.32 ± 0.037.
Then `CC(=O)[C@@]1(O)CC[C@H]2[C@@H]3CCC4=CC(=O)CCC4=C3[C@@H](c3ccc(N(C)C)cc3)C[C@@]21C` [Ulipristal], with 12.3 ± 0.16; and `CC[C@H]1OC(=O)C[C@@H](O)[C@H](C)[C@@H](O[C@@H]2O[C@H](C)[C@@H](O[C@H]3C[C@@](C)(O)[C@@H](O)[C@H](C)O3)[C@H](N(C)C)[C@H]2O)[C@@H](CC=O)C[C@@H](C)C(=O)/C=C/C(C)=C/[C@@H]1CO[C@@H]1O[C@H](C)[C@@H](O)[C@@H](OC)[C@H]1OC` [Tylosin tartrate], with 12.45 ± 0.055.
